# Source: the supplement of paper PMC9334596
# Values joined by “and” are separate entries in the source; they are usually repeats but may differ in a detail not shown here. Equal values may be shown once. Over roughly 5,300 compounds, “PER2::LUC luminescence relative to vehicle control” has its median near 0.96; the highest 2% begin near 1.3. For the sample, the highest values were picked, then their nearest neighbours and some compounds at random.
# Tested on: mPer2Luc MEF
# Test: PER2::LUC luminescence relative to vehicle control (fold of vehicle); higher = higher PER2::LUC reporter signal
# Conditions: 10 µM
# Summary of the method: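 Each value gives PER2::LUC luminescence as fold of vehicle control, measured with the ONE-Glo luciferase assay system in mouse embryonic fibroblasts carrying the mPer2Luc reporter. Cells grown in DMEM with 10% FBS at 37 °C and 5% CO2 were seeded at ~3000 per well in 384-well plates. Library compounds were added at 10 μM 48 h later, and readings were taken 24 h and 30 h after treatment.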
Structure (SMILES),PER2::LUC luminescence (time after treatment 24 h),PER2::LUC luminescence (time after treatment 30 h)
CC1=CC(=O)CC(C)(C)C1(O)/C=C/C(C)=C\C(=O)O (racemic),1.01,1.02
COc1ccc(C(=O)c2ccccc2O)c(O)c1,1.02,1.04
N[C@H](C(=O)O)c1ccc(O)c(C(=O)O)c1,1.02,0.987
O=C(O)c1cc(=O)c2ccccc2[nH]1,1.08,0.931
NCCOCCOCCNC(=O)Cc1ccc(Nc2nc(NCc3ccc(F)cc3)nc(NCC3CCCCC3)n2)cc1,1.09,1.03
COc1cc2c3cc1Oc1c(OC)c(OC)cc4c1[C@@H](Cc1ccc(OC(=O)c5ccc([N+](=O)[O-])cc5)c(c1)Oc1ccc(cc1)C[C@@H]3N(C)CC2)N(C)CC4,0.754,0.76
Cc1ccccc1-n1c([C@H](C)Nc2nc(N)nc3nc[nH]c23)nc2cccc(C)c2c1=O,0.801,0.66
COC(=O)CC1CC(c2ccc(O)cc2)=NO1 (stereo unspecified),1.51,1.75
CCCCCCCC(=O)CCc1ccc(O)c(OC)c1,1.04,0.901
O=C(c1ccc(OCCN2CCCCC2)cc1)c1c(-c2ccc(O)cc2)sc2cc(O)ccc12,0.35,0.69
CON(Cc1ccc(F)cc1)C(=O)/C=C(\O)C(=O)O,0.942,0.968
CC/C(=C(\c1ccccc1)c1ccc(OCCN(C)C)cc1)c1ccccc1,0.718 and 0.679,0.784 and 0.742
"NC1CCN(O)C1=O (single isomer, unassigned; (+))",0.99,0.883
CCC(=O)O[C@]1(C(=O)CCl)[C@@H](C)C[C@H]2[C@@H]3CCC4=CC(=O)C=C[C@]4(C)[C@@]3(F)[C@@H](O)C[C@@]21C,0.711,1.08
COC(=O)C1=CO[C@@H](O[C@@H]2O[C@H](CO)[C@@H](O)[C@H](O)[C@H]2O)[C@H]2[C@@H]1C(=O)C[C@@H]2C,0.968,0.979
CCN(CC)CCOC(=O)c1ccc(N)cc1,1.07 and 0.897,1.58 and 0.928
COc1cc(/C=C/C(=O)c2ccc(O)cc2O)ccc1O,1.02,1.04
COc1ccc2cc([C@@H](C)C(=O)O)ccc2c1,1,1.05
